According to PubChem BioAssay AID701 (PCMD, 2007):
In all, about 33,000 compounds went through this assay and about 70 (0.2%) were called active. Not all results are given here. A number with no mark means an inactive call. No stated cut-off is given here; in the data, active means inhibition above about 30%; inactive means the rest.

These compounds were tested against Coagulation factor XII (Homo sapiens) (UniProt P00748) (assay: human FXIIa protease inhibitors, primary screen, biochemical, single well (AID 701;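 further: 0% = enzyme with vehicle only and 100% = no enzyme blank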)). Conditions: purified human FXIIa, AMC substrate fluorescence, 2 h; at 10 µM; active compounds read high.
Coagulation factor XII (Homo sapiens), sequence (P00748 20-372 limits assumed): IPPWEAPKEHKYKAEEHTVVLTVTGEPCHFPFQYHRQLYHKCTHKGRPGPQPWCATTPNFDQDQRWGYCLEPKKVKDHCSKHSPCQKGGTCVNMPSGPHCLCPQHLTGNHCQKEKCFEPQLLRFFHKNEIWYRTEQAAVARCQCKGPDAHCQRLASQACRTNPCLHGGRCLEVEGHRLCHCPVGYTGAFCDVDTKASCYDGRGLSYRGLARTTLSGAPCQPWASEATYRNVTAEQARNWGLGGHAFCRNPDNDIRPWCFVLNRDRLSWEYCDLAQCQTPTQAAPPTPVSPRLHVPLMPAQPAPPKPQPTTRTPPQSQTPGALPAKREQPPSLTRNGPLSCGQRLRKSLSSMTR
Coagulation factor XII (Homo sapiens), sequence (P00748 373-615 limits assumed): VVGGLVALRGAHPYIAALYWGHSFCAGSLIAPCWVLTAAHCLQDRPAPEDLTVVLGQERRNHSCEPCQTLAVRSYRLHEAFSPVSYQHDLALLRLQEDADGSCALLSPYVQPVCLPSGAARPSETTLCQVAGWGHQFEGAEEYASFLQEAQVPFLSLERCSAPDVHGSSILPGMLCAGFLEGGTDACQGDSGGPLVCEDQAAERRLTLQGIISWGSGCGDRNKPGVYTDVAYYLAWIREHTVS

Row | Compound | inhibition [%]
1 | Cc1ccc(/C=N/NC(=O)Cn2nc(C)c(Br)c2C)o1 | 5.02
2 | Cn1nnc(NC(=O)CSc2ncn[nH]2)n1 | 2.58
3 | Cc1ccc2cc(CCNC(=O)c3ccc4c(c3)OCO4)c(=O)[nH]c2c1 | 7.29
4 | CCOc1cc2[nH]c(=S)n(Cc3ccc(C(=O)NCCOC)cc3)c(=O)c2cc1OCC | -2.63
5 | CCOC(=O)N1CCC(Nc2c(NCCCN3CCN(CC)CC3)c(=O)c2=O)CC1 | -0.96
6 | COc1cc(OC)c(-n2c(C)cc(C=O)c2C)cc1Cl | 3.21
7 | c1ccc(-n2nc3ccccc3n2)cc1 | 0.64
8 | CCOc1nc(NCCN2CCOCC2)nc(Nc2ccc(C)cc2)n1 | 2.85
9 | CCN(CC)CCn1c2ccc(Cl)cc2c2nc(C)sc21 | 5.85
10 | CCOC(=O)c1cnn(Cc2ccccc2Cl)c1N | -0.31
11 | Cc1nc2c(-c3ccc(F)cc3)c(C)nn2c(C)c1CCC(=O)NCc1ccco1 | 2.8
12 | CCOC(=O)/C(C#N)=C\c1c(C)cc(C)c(COC(C)=O)c1C | 14
13 | Cc1cc(NC(=O)CCC(=O)N(CC(=O)NCC2CCCO2)c2ccccc2C)no1 (configuration not stated) | 4.76
14 | CCC(C)NC(=O)CSC1=Nc2ccccc2C2=NC(CCC(=O)NCc3ccco3)C(=O)N12 (configuration not stated) | 5.92
15 | Cc1cc(S(=O)(=O)NC2CCCCC2)ccc1OCC(=O)NCc1cccnc1 | -2.34
16 | O=P(c1ccc2c(c1)OCCO2)(N1CCOCC1)N1CCOCC1 | -11.5
17 | COc1ccc(C2=NOC3(CC(=O)N(c4ccc(C)cc4)C3=O)C2)cc1 (configuration not stated) | 12.1
18 | CCOc1ccc(NC(=O)Nc2cc(C)on2)cc1 | 6.76
19 | O=C(NC1CCCCC1)C1CC(=O)N(CCc2ccccc2)C1 (configuration not stated) | 1.77
20 | O=C(NCc1ccccc1)[C@@H]1CSC2c3ccccc3C(=O)N21 (some centres not stated) | 0.72
21 | Cc1ccc(-n2c(=O)cc(N3CCN(Cc4ccccc4)CC3)[nH]c2=O)cc1 | -11.3
22 | COCCn1c(SCc2nnc(-c3ccc(OC)c(OC)c3)o2)nc2sc3c(c2c1=O)CCC3 | 7.92
23 | Cc1csc(OCC(=O)Nc2ccc(C)c(C)c2)n1 | 7.64
24 | Cc1cccc(N2CCN(S(=O)(=O)c3ccc4[nH]c(=O)c(=O)[nH]c4c3)CC2C)c1 (configuration not stated) | 7.11
25 | CCCCCCOc1ccc(OC(=O)c2cccnc2)cc1 | 4.38
26 | CCc1ccccc1NC(=O)CN(C)S(=O)(=O)c1ccc2c(c1)c(=O)n(C)c(=O)n2C | -0.9

Row | Compound | inhibition [%]
27 | CCn1c(CC(=O)Nc2ccc(C)cc2)nnc1SCC(=O)Nc1nc(C)cs1 | 3
28 | CCCc1nnc(NC(=O)c2cccs2)s1 | 4.48
29 | Cn1c(=O)c2c(SCC(=O)N3CCOCC3)nc(C3CC3)nc2n(C)c1=O | 5.78
30 | S=c1nccc(-c2cc(Cl)sc2Cl)[nH]1 | 3.01
31 | Cc1ccccc1CSCCNC(=O)c1ccc(Cl)c(S(=O)(=O)N2CCOCC2)c1 | -1.19
32 | CC(C)(C)c1ccc(OC2=CS(=O)(=O)c3ccccc32)cc1 | 6.47
33 | CCOc1ccc(C(=O)NCCCN2CCCC2=O)cc1 | 6.23
34 | COC(=O)c1cc(NC(=O)C2C3C=CC(C3)C2C(=O)O)cc(C(=O)OC)c1 (configuration not stated) | -2.18
35 | N#CC1=C(N)N(c2ccccc2)C2=C(C(=O)CCC2)C1c1ccccc1 (configuration not stated) | 6.03
36 | O=C(O)CCN=C1CCc2ccccc2N1 | 6.9
37 | O=C(NCc1ccccc1Cl)c1csc2c1CCCCC2 | 5.87
38 | CC1(C)N=C(c2ccccn2)C(C)(C)N1O | -0.08
39 | O=C(NCc1ccco1)C1(c2ccc(Cl)cc2)CCCC1 | 1.49
40 | CNC(=O)c1nnc(Cc2ccc(Cl)cc2)o1 | 2.02
41 | O=C(c1ccc2c(c1)OCO2)N1CCOCC1 | 0.77
42 | CCN1C(=O)/C(=C\N2CCOCC2)SC1=S | 7.15
43 | CC1(C)COC(c2cccn2Cc2ccccc2Cl)=N1 | 6.11
44 | O=C(CN1CCSCC1)N/N=C/c1ccc(F)cc1F | 13.2
45 | COc1ccc(Cl)cc1C(=O)NCc1cn(C)nc1C | 7.49
46 | COc1ccc(CNc2ccc3c(c2)CCC3)cc1OC | 4.51
47 | O=C1/C(=C\Nc2ccccc2)CCN1c1ncccn1 | 11.1
48 | N#Cc1cccc(NC(=O)CCC2CCCC2)c1 | 5.6
49 | O=C(NC1CCCC1)C(c1ccccn1)N(C(=O)c1csnn1)C1CCCC1 (configuration not stated) | -12
50 | Cc1cc(C(F)F)n2nc(C(=O)Nc3ccc(S(=O)(=O)NC45CC6CC(CC(C6)C4)C5)cc3)nc2n1 | 3.77
51 | CCOc1ccc(C(O)Cn2c(=N)n(CCN3CCCCC3)c3ccccc32)cc1 (configuration not stated) | -17.3
52 | Cc1cc(C(F)(F)F)n2ncc(-c3ccccc3)c2n1 | 4.27

Row | Compound | inhibition [%]
53 | CCC1(CC)Cc2ccccc2-c2nc3ccccc3c(=O)n21 | -9.34
54 | Cc1ccc(NS(=O)(=O)c2c(C)[nH]c(=O)[nH]c2=O)cc1C | 5.29
55 | CC(C)NC(=O)CSc1nnc(COc2ccccc2Cl)o1 | 6.2
56 | CCOC(=O)N1CCC(N(CCOC)C(=O)Nc2ccc(C)c(C)c2)CC1 | 11
57 | N#C/C(=C\c1ccccc1)c1n[nH]c(Cn2cncn2)n1 | 3.67
58 | CCOC(=O)c1cnc(SCc2nc(N)nc(Nc3ccc(OC)cc3)n2)nc1N | 2.04
59 | O=C(N/N=C/C=C/c1ccccc1)C1CC1(c1ccccc1)c1ccccc1 (configuration not stated) | 7.46
60 | CCOc1ccc(NC(=O)N(CC(C)C)CC(C)C)cc1 | 3.85
61 | CCC(C)NC(=O)C1CCCN(C(=O)NC2CCCCC2)C1 (configuration not stated) | 5.82
62 | O=C(CC12CC3CC(CC(C3)C1)C2)Nc1ccc2c(c1)COC2=O | 3.57
63 | COc1ccc(C)cc1N(C)C(=O)c1coc(=O)c2ccccc12 | 1.74
64 | C=CCNC(=O)C1CC=CCC1C(=O)O (configuration not stated) | 5.98
65 | CC1CC(C)CN(CC(=O)N2c3ccccc3CCc3ccccc32)C1 (configuration not stated) | -2.18
66 | COC(CNC(=O)Cn1ncc2ccsc2c1=O)OC | 8.94
67 | Cc1cccc(C)c1NC(=O)CSc1nnc(-c2ccccc2)n1Cc1ccc2c(c1)OCO2 | 7.65
68 | CC1(C)CC(CC(=O)O)C(=O)O1 (configuration not stated) | -10.1
69 | COc1ccccc1-c1nc(C#N)c(N2CCC(C(N)=O)CC2)o1 | -1.38
70 | COc1ccc(Br)cc1CN1CCN(C(=O)c2cccc(OC)c2OC)CC1 | 6.66
71 | O=C(CCN1c2ccccc2Sc2ccccc21)Nc1ccccc1 | 4.62
72 | COc1ccc(NC(=O)C(CC(C)C)NS(=O)(=O)c2ccc3c(c2)CCN3C(C)=O)cc1OC (configuration not stated) | 5.4
73 | CCOC(=O)c1ccc2c(c1)nc(C)n2CC | 2.03
74 | CCCNC(=O)c1ccc(Cl)c(Cl)c1 | 3.09
75 | CCCCc1nnc(NC(=O)CS(=O)(=O)Cc2ccccc2)s1 | 2.19
76 | N#C/C(=C(\O)CCl)c1nnc2n1CCCCC2 | 1.09
77 | Cc1ccc(-n2nc3c(c2NC(=O)CCC2CCCCC2)CS(=O)C3)cc1 (configuration not stated) | 2.44
